# Counter-ions that a name gives are not always drawn. ± gives the standard deviation of the averaged measurements.
# Experiments:
# Experiment in all cases: growth (OD600 after 10 h); higher = more growth (less inhibition)
# [1] = system: E. coli TESEC Alr+ wild-type control; conditions: compound 0.1 mM; raw OD600 reference: median of DMSO wells 0.241, cell-free background 0.041
# Procedure: (§1)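 TESEC Mtb Alr E. coli, or the Alr+ wild-type control, in 384-well plates with Prestwick library compounds at 0.1 mM and 1% DMSO, across arabinose induction levels of 1E3 to 1E7 nM. Growth is read as OD600 after 10 h at 37 °C in triplicate biological replicates.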
# E. coli TESEC Mtb Alr [2] = conditions: compound 0.1 mM
# Procedure: as §1
# E. coli TESEC Mtb Asd = conditions: compound 0.1 mM
# Procedure: (§2)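 TESEC E. coli strains in which the native enzyme is deleted and replaced by arabinose-inducible Mtb Asd, DapB, CysH or TrpD, each grown in its selective medium. Strains were screened against the Prestwick library at 0.1 mM and 1% DMSO in 384-well format at low and high arabinose induction. Growth is read as OD600 after 10 h in triplicate.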
# E. coli TESEC Mtb DapB = conditions: compound 0.1 mM
# Procedure: as §2
# [3] = system: E. coli TESEC Alr+ wild-type control; conditions: compound 0.1 mM; raw OD600 reference: median of DMSO wells 0.49, cell-free background 0.052
# Procedure: (§3)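 TESEC Mtb Alr E. coli (ΔaraC ΔtolC ΔentC Δalr ΔdadX, arabinose-inducible Mtb Alr) or the Alr+ wild-type control strain, grown in defined M9-fructose medium without D-alanine in 96-well plates with Prestwick library compounds at 0.1 mM and 1% DMSO. Low Alr induction is 0.1 µM arabinose and high induction is 10 mM arabinose.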
# E. coli TESEC Mtb Alr [4] = conditions: compound 0.1 mM; remark: listed apart in the source
# Procedure: as §3
# [5] = arabinose 1000 nM, raw OD600 reference: median of DMSO wells 0.294, cell-free background 0.041
# [6] = arabinose 10000 nM, raw OD600 reference: median of DMSO wells 0.264, cell-free background 0.041
# [7] = arabinose 100000 nM, raw OD600 reference: median of DMSO wells 0.201, cell-free background 0.041
# [8] = arabinose 1000000 nM, raw OD600 reference: median of DMSO wells 0.193, cell-free background 0.041
# [9] = arabinose 10000000 nM, raw OD600 reference: median of DMSO wells 0.146, cell-free background 0.041
# [10] = arabinose induction (level): High, raw OD600 reference: median of DMSO wells 0.331, cell-free background 0.041
# [11] = arabinose induction (level): Low, raw OD600 reference: median of DMSO wells 0.417, cell-free background 0.041
# [12] = arabinose induction (level): High, raw OD600 reference: median of DMSO wells […], cell-free background 0.041
# [13] = arabinose induction (level): Low, raw OD600 reference: median of DMSO wells 0.227, cell-free background 0.041
# [14] = arabinose 100 nM, raw OD600 reference: median of DMSO wells 0.413, cell-free background 0.052
# [15] = arabinose 10000000 nM, raw OD600 reference: median of DMSO wells […], cell-free background 0.052
Compound,growth [1],growth (E. coli TESEC Mtb Alr [2]; [5]),growth (E. coli TESEC Mtb Alr [2]; [6]),growth (E. coli TESEC Mtb Alr [2]; [7]),growth (E. coli TESEC Mtb Alr [2]; [8]),growth (E. coli TESEC Mtb Alr [2]; [9]),growth (E. coli TESEC Mtb Asd; [10]),growth (E. coli TESEC Mtb Asd; [11]),growth (E. coli TESEC Mtb DapB; [12]),growth (E. coli TESEC Mtb DapB; [13]),growth [3],growth (E. coli TESEC Mtb Alr [4]; [14]),growth (E. coli TESEC Mtb Alr [4]; [15])
CN(C)CCCOc1nn(Cc2ccccc2)c2ccccc12 [Benzydamine hydrochloride],0.183 ± 0.0043,0.224 ± 0.012,0.25 ± 0.0088,0.167 ± 0.0029,0.112 ± 0.0038,0.146 ± 0.0037,0.193 ± 0.043,0.348 ± 0.023,0.192 ± 0.023,0.216 ± 0.051,0.452 ± 0.0099,0.404 ± 0.0075,0.283 ± 0.021
CC(=O)Oc1cc(C(C)C)c(OCCN(C)C)cc1C [Moxisylyte hydrochoride],0.219 ± 0.0037,0.245 ± 0.055,0.273 ± 0.0074,0.179 ± 0.017,0.155 ± 0.003,0.14 ± 0.00075,0.297 ± 0.046,0.441 ± 0.041,0.171 ± 0.0028,0.247 ± 0.053,0.533 ± 0.029,0.41 ± 0.0064,0.242 ± 0.13
COc1ccccc1Oc1c(NS(=O)(=O)c2ccc(C(C)(C)C)cc2)nc(-c2ncccn2)nc1OCCO [Bosentan],0.227 ± 0.0037,0.253 ± 0.0068,0.269 ± 0.014,0.276 ± 0.011,0.103 ± 0.0025,0.147 ± 0.0018,0.253 ± 0.045,0.335 ± 0.065,0.177 ± 0.022,0.247 ± 0.051,0.544 ± 0.091,0.417 ± 0.0042,0.237 ± 0.015
CN(C)CCC=C1c2ccccc2CCc2ccccc21 [Amitryptiline hydrochloride],0.1735 ± 0.0011,0.218 ± 0.0042,0.247 ± 0.0093,0.195 ± 0.012,0.08457 ± 0.00076,0.152 ± 0.0021,0.146 ± 0.0079,0.273 ± 0.011,0.195 ± 0.019,0.232 ± 0.047,0.476 ± 0.0078,0.403 ± 0.015,0.182 ± 0.031
Cc1cn[nH]c1 [Fomepizole],0.242 ± 0.0098,0.2912 ± 0.0021,0.249 ± 0.0059,0.231 ± 0.024,0.178 ± 0.003,0.137 ± 0.0022,0.233 ± 0.036,0.364 ± 0.065,0.193 ± 0.014,0.215 ± 0.0091,0.554 ± 0.016,0.423 ± 0.011,0.367 ± 0.017
Cc1c(Nc2ncccc2C(=O)O)cccc1C(F)(F)F [Flunixin meglumine],0.146 ± 0.0033,0.084 ± 0.007,0.0857 ± 0.0019,0.163 ± 0.005,0.082 ± 0.0026,0.127 ± 0.0028,0.157 ± 0.0086,0.125 ± 0.0096,0.178 ± 0.0075,0.187 ± 0.01,0.373 ± 0.034,0.277 ± 0.026,0.146 ± 0.021
NC[C@@H]1O[C@@H](O[C@H]2[C@H](O)[C@@H](O[C@H]3O[C@H](CO)[C@@H](O)[C@H](N)[C@H]3O)[C@H](N)C[C@@H]2N)[C@@H](O)[C@H](O)[C@H]1O [Kanamycin A sulfate],0.247 ± 0.0031,0.302 ± 0.013,0.263 ± 0.0086,0.228 ± 0.016,0.1781 ± 0.0015,0.164 ± 0.0095,0.245 ± 0.044,0.404 ± 0.073,0.202 ± 0.0057,0.28 ± 0.056,0.495 ± 0.032,0.403 ± 0.008,0.353 ± 0.014
Nc1ccn([C@@H]2O[C@H](CO)[C@@H](O)C2(F)F)c(=O)n1 [Gemcitabine],0.1523 ± 0.0014,0.208 ± 0.012,0.193 ± 0.029,0.126 ± 0.012,0.116 ± 0.0036,0.164 ± 0.003,0.137 ± 0.0051,0.133 ± 0.0042,0.157 ± 0.0053,0.177 ± 0.035,0.51 ± 0.05,0.321 ± 0.018,0.217 ± 0.0091
NC(=O)c1ccc[n+]([C@@H]2O[C@H](COP(=O)([O-])OP(=O)(O)OC[C@H]3O[C@@H](n4cnc5c(N)ncnc54)[C@H](O)[C@@H]3O)[C@@H](O)[C@H]2O)c1 [Nadide],0.282 ± 0.006,0.363 ± 0.018,0.339 ± 0.0072,0.238 ± 0.031,0.245 ± 0.0026,0.175 ± 0.0086,0.428 ± 0.012,0.441 ± 0.0097,0.21 ± 0.0067,0.216 ± 0.02,0.564 ± 0.14,0.415 ± 0.025,0.416 ± 0.0063
CCC1=C(C)CN(C(=O)NCCc2ccc(S(=O)(=O)NC(=O)N[C@H]3CC[C@H](C)CC3)cc2)C1=O [Glimepiride],0.247 ± 0.0069,0.299 ± 0.011,0.239 ± 0.0027,0.161 ± 0.0087,0.182 ± 0.004,0.155 ± 0.0053,0.338 ± 0.064,0.439 ± 0.052,0.21 ± 0.012,0.221 ± 0.018,0.434 ± 0.034,0.411 ± 0.0056,0.193 ± 0.014
C[C@]12C=CC(=O)C=C1CC[C@@H]1[C@@H]2C(=O)C[C@@]2(C)[C@H]1CC[C@]2(O)C(=O)CO [Prednisone],0.221 ± 0.01,0.298 ± 0.017,0.256 ± 0.0052,0.203 ± 0.012,0.173 ± 0.0063,0.162 ± 0.0056,0.237 ± 0.029,0.414 ± 0.042,0.185 ± 0.0094,0.267 ± 0.014,0.479 ± 0.044,0.412 ± 0.005,0.352 ± 0.019
Cc1cccn2c(=O)c(-c3nnn[nH]3)cnc12 [Pemirolast potassium],0.218 ± 0.011,0.268 ± 0.011,0.2352 ± 0.0021,0.151 ± 0.0021,0.148 ± 0.0043,0.125 ± 0.0032,0.284 ± 0.1,0.371 ± 0.089,0.212 ± 0.028,0.223 ± 0.014,0.49 ± 0.067,0.421 ± 0.012,0.311 ± 0.014
Cc1ccccc1C(OCCN(C)C)c1ccccc1 (stereo not drawn) [Orphenadrine hydrochloride],0.208 ± 0.013,0.26 ± 0.024,0.266 ± 0.015,0.189 ± 0.0084,0.148 ± 0.0039,0.159 ± 0.0037,0.18 ± 0.015,0.383 ± 0.063,0.19 ± 0.0094,0.241 ± 0.021,0.463 ± 0.043,0.412 ± 0.013,0.321 ± 0.029
CC(COc1ccccc1)N(CCCl)Cc1ccccc1 (stereo not drawn) [Phenoxybenzamine hydrochloride],0.0435 ± 0.0034,0.149 ± 0.01,0.0397 ± 0.0001,0.121 ± 0.0026,0.03927 ± 0.00029,0.0621 ± 0.00078,0.199 ± 0.018,0.261 ± 0.053,0.175 ± 0.013,0.228 ± 0.011,0.673 ± 0.025,0.396 ± 0.0062,0.0624 ± 0.018
C=CCc1ccccc1OCC(O)CNC(C)C (stereo not drawn) [Alprenolol hydrochloride],0.217 ± 0.0068,0.267 ± 0.013,0.259 ± 0.013,0.199 ± 0.023,0.156 ± 0.0022,0.145 ± 0.0043,0.322 ± 0.074,0.419 ± 0.027,0.183 ± 0.011,0.284 ± 0.059,0.446 ± 0.015,0.405 ± 0.013,0.363 ± 0.013
COc1ccc2c(c1)c(CC(=O)OCC(=O)O)c(C)n2C(=O)c1ccc(Cl)cc1 [Acemetacin],0.154 ± 0.0063,0.198 ± 0.012,0.195 ± 0.0045,0.139 ± 0.0049,0.109 ± 0.0015,0.131 ± 0.0045,0.21 ± 0.078,0.211 ± 0.012,0.152 ± 0.0045,0.185 ± 0.024,0.363 ± 0.021,0.362 ± 0.084,0.183 ± 0.012
